# The source made the active and inactive calls. The calls were made as follows: active = hit-call score of the fitted dose curve at least 0.9, where 1 is the maximum; inactive = score below 0.9.
# Read-out: growth arrest and DNA damage 45 (GADD45B), GADD45B (gene 4616)
# Experiment: LTEA_HepaRG_GADD45B: Life Technologies and Expression Analysis (LTEA) Assay for growth arrest and DNA damage 45 (GADD45B) using HepaRG (AID 2283461)
# Settings: mRNA level, 48 h; actives raise or lower the signal
# Experimental: LTEA_HepaRG is a cell based, multiplexed-readout assay that uses HepaRG, a human liver cell line, with measurements taken at 48 hours after chemical dosing on a 96-well plate.LTEA_HepaRG_GADD45B is one of 102 assay component(s) measured in the LTEA HepaRG cell culture assay. It is a marker of Cell proliferation, survival, death.Data from the assay component LTEA_HepaRG_GADD45B was analyzed into 1 endpoint. This assay endpoint, LTEA_HepaRG_GADD45B, was analyzed with bidirectional fitting relative to DMSO as the negative control and baseline of activity. Using a type of inducible reporter, measures of mRNA induction for gain or loss-of-signal activity can be used to understand regulation of transcription factor activity. To generalize the intended target to other relatable targets, this assay endpoint is annotated to the mutagenicity response intended target family, where the subfamily is Cell proliferation, survival, death.
# A total of 1060 chemcials from the ToxCast library were tested in eight-point concentration-response experiments. Cell culture and cytotoxicity assays were conducted at Thermo Fisher Scientific's Custom Services facility (Madison, WI). A single lot of human HepaRG cells (Thermo Fisher Scientific, Frederick, MD) was used for the cell culture experiments. 96-well format collagen type I coated plates of human HepaRG cells were prepared using established methods. Briefly, cryopreserved HepaRG cells were thawed, plated at a density of approximately 100,000 cells/well in HepaRG Thaw, Plate, and General Purpose media (HPRG770, Thermo Fisher Scientific), and incubated for 48 hours. 0.5% DMSO was selected as vehicle control to balance the requisite need of DMSO in HepaRG cultures to maintain differentiation (for example, baseline metabolism, proportions of hepatocytes vs. cholangiocytes), while enabling further hepatic receptor pathway activation (for example, PXR and CAR) in response to chemical exposure. 48 hours after plating, the culture medium was replaced with HepaRG Serum-Free Incudtion Media. Cells were exposed to each test chemical in duplicate and maintained in CO2 incubators for another 48 hours. Chemical plates were thawed to room temperature and 200x concentrations of treatment groups were prepared. 8-point conentration-reponse curves were made with the highest exposure at 100 uM, followed by half-log dilutions, all in 0.5% DMSO. Each test plate contained variouse controls, induction positive controls (1mM phenobarbital), cytotoxicity positive controls ([…] aflatoxin B1), vehicle controls (0.5% DMSO), and total lysis controls (0.5% DMSO). Cell morphology images were taken using an Essen IncuCyte FLR automated microscope, with six 96-well plates imaged in about 24 minutes. Images were captured and exported and JPEG files. Spent culture media was transfered to black-well plates for the LDH assay, and remaining media was sorted at -80 C for later use. Cells were treated with RLT buffer and frozen until shipped for gene expression analysis. Total RNA was isolated from the cell suspension in 75 uL of Buffer RLT (Qiagen, Germantown, MD 20874) by Quintiles/Expression Analysis (Durham, NC) using a custom isolation procedure. Total RNA from each plate well was transferred to a preamplification plate. Fluidigm's 96.96 Dynamic ArrayTM (Fluidigm, Amsterdam, the Netherlands) technology was used for gene expression analyses by quantitative reverse transcription polymerase chain reaction (qRT-PCR, performed by Quintiles/Expression Analysis, Durham, NC)89. Standard TaqManTM Assays (Applied Biosystems/ThermoFisher Scientific, Foster City, CA) were used to assess the expression of 93 genes selected based on their selectivity and sensitivity to important hepatic receptors known to be modulated by environmental chemicals; importance in human hepatocyte functionality; and hepatotoxicity. […]
SMILES,outcome,AC50
CCCCOCCO,inactive,–
CC(C)(C)c1ccc(O)c(C(C)(C)C)c1,inactive,–
NC(=O)N(O)[C@@H]1C=C[C@H](Oc2cccc(Oc3ccc(F)cc3)c2)C1,inactive,–
CCCCCCCCOC(=O)CCCCCCCCC(=O)OCCCCCCCC,inactive,–
c1ccc2c(c1)ccc1ccccc12,inactive,–
CCCCC(CC)COC(=O)CCCCC(=O)OCC(CC)CCCC (stereo not given),inactive,–
O=[N+]([O-])c1ccc(O)cc1,inactive,–
OCCC(F)(F)C(F)(F)C(F)(F)C(F)(F)C(F)(F)C(F)(F)F,inactive,–
CN1CCC[C@H]1c1cccnc1,inactive,–
Oc1cc2ccccc2c2ccccc12,inactive,–
OC1CCC(C2CCCCC2)CC1 (stereo not given),inactive,–
COc1ccc([N+](=O)[O-])cc1N,inactive,–
CCCOC(=O)c1ccc(O)cc1,inactive,–
CN1CCN(c2ccccc2/C=C2\SCCN(c3ccc(Cl)c(Cl)c3)C2=O)CC1,–,50 µM (active)
CCOC(=O)CC(O)(CC(=O)OCC)C(=O)OCC,inactive,–
CCCCCCCCCCCCc1ccccc1S(=O)(=O)O,inactive,–
CC1=C(/C=C/C(C)=C/C=C/C(C)=C/C(=O)O)C(C)(C)CCC1,inactive,–
CCc1nn(C2CCCCC2)c2cc(C3(C#N)CCC(C(=O)O)CC3)ccc12 (stereo not given),inactive,–
CC(C)CCCCCCOC(=O)CCCCC(=O)OCCCCCCC(C)C,inactive,–
O=C(O)Cc1cc(I)c(Oc2cc(I)c(O)c(I)c2)c(I)c1,–,55.4 µM (active)

SMILES,outcome,AC50
O=c1c(-c2ccc(O)cc2)coc2cc(O)ccc12,inactive,–
OCCC(F)(F)C(F)(F)C(F)(F)C(F)(F)C(F)(F)C(F)(F)C(F)(F)C(F)(F)F,inactive,–
COCC(C)OCC(C)O (stereo not given),inactive,–
CC(C)(C)c1cccc(C(C)(C)C)c1O,inactive,–
Oc1cccc(O)c1,inactive,–
CN(C)C=O,inactive,–
CC(C)(C)c1cc(C(C)(C)C)c(O)c(C(C)(C)C)c1,inactive,–
CCCCCCCC(=O)O,inactive,–
NC(=O)N1C(=O)C(C(=O)c2cc(Cl)cs2)c2cc(F)c(Cl)cc21 (stereo not given),–,28.1 µM (active)
c1ccc2cc3c(ccc4ccccc43)cc2c1,–,20.1 µM (active)
CCCCCCCCCCCCN1CCCC1=O,inactive,–
N#C[C@@H]1CC(F)(F)CN1C(=O)CNC1CC2CCC(C1)N2c1ncccn1 (stereo not given in full),inactive,–
CCc1ccc(CCOc2ccc(CC3SC(=O)NC3=O)cc2)nc1 (stereo not given),–,11.9 µM (active)
CC[C@H](C)[C@@H](C(=O)O)n1sc2ccccc2c1=O,inactive,–
CC(=O)CC(C)(C)O,inactive,–
CC(C)(C)CC(C)(C)c1ccc(O)c(-n2nc3ccccc3n2)c1,inactive,–
COC(=O)CCCCC(=O)OC,inactive,–
O=C(OCCOCCOC(=O)c1ccccc1)c1ccccc1,inactive,–
CC#C[C@]1(O)CC[C@H]2[C@@H]3CCC4=CC(=O)CCC4=C3[C@@H](c3ccc(N(C)C)cc3)C[C@@]21C,–,12 µM (active)
CCCCCCC(=O)O,inactive,–

# — PubChem BioAssay (EPA / NIEHS)
